“And” between values parts separate entries of the source, which are not always exact repeats. Equal values may be shown once. The campaign covered roughly 420,000 compounds. About 64,000 (15%) were called active. Inconclusive results (about 27%) are left out. Calls come from the whole dose curve; as a rule, active = well fitted inhibition curve with a large enough effect; inconclusive = small, poorly fitted or top-dose-only effect; inactive = flat fitted curve, though single readings scatter. These entries were drawn from the full list. A call without a number means that no potency is given here. Numbered stars: 1 amine (or outer) side, 2 acyl side, 3 side chain; on linkers, the order of the positions; unused ones are H or OH. Bridge positions count the residues as written; N and C are the ends. Square brackets hold non-standard residues; d marks the D form. Peptide text beside a SMILES is read from it. * marks the point of attachment. X11 = NC1=N[C@@H]([C@H](N[*:1])C(=O)[*:2])C[C@H](O)N1; ΔAla(Z-3-ureido) = NC(=O)N/C=C(\N)C(=O)O; β3hOrn = NCCC[C@H](N)CC(=O)*; Dap = NC[C@H](N)C(=O)O
Potency is the fitted concentration of half-maximal effect.

This experiment in a line: qHTS for Inhibitors of human tyrosyl-DNA phosphodiesterase 1 (TDP1): qHTS in cells in absence of CPT. Note: nearly all actives have a fitted effect of over 55% in size. Particulars: DT40 Tdp1-/- hTDP1 cells, no CPT, ATP luminescence, 48 h; activity change, negative = growth inhibition: at 46.2 µM (top of the series). The procedure, abridged: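 Growth kinetics read by CellTiter-Glo luminescence after ≥48 hr at 37 °C. Cells: DT40 Tdp1-/- stably carrying human TDP1, 400 per well, compound exposure in the absence of CPT (DMSO vehicle).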
In general terms: Quantitative high-throughput screening tests each substance at several concentrations.
Turning to `CC(=O)Nc1ccc(Sc2ccccc2C(=O)N2CCCC2)cn1`, the Potency result is “inactive”.
On to `Cc1cc(NC(=O)CSc2ncc(C(=O)Nc3ccc(Cl)cc3)c(=O)n2C)no1`, for which the Potency result was “inactive”.
With `COc1ccc(CNC(=O)CCC(=O)Nc2nnc(C(C)C)s2)cc1`, the Potency entry was “inactive”.
Consider `O=C(CNC(=O)c1cccs1)N/N=C/c1cccc(Br)c1`, for which the Potency entry was “inactive”.
`CCCC1CCC(=NNC(=S)NCCc2ccccc2)CC1` (stereo not drawn): the Potency was 7.31 µM (active).
With `C=CCc1cc(C)ccc1OCCCn1ccnc1`, the Potency entry is “inactive”.
Regarding `Cc1ccc(S(=O)(=O)N(C)C2(C)CCS(=O)(=O)C2)cc1` (stereo not drawn), the Potency entry was “inactive”.
On to `COc1ccc(NC(=O)Cn2c(-c3ccc(OC)cc3)cn(-c3ccc(C)cc3)c2=O)cc1`, for which the Potency result is “inactive”.
Consider `COC(=O)CSc1ccc2nnc(CCNS(=O)(=O)c3ccc(C)cc3)n2n1`, for which the Potency entry was “inactive”.
For the compound `S=c1[nH]nc(-c2cc(-c3ccsc3)n[nH]2)n1-c1ccccc1`, the Potency entry was “inactive”.
`CSc1nnc(C2CCCN(CC(=O)Nc3ccccc3N3CCOCC3)C2)n1C(C)C` (stereo not drawn): the Potency entry is “inactive”.
For `CSCC(=O)N1CCCC(C(=O)c2cc(F)ccc2F)C1` (stereo not drawn), the Potency entry is “inactive”.
`N#CCCN1CCN(S(=O)(=O)c2ccc(S(=O)(=O)NC3CCCCC3)cc2)CC1`: the Potency entry is “inactive”.
Turning to `O=C(O)CCCN1C(=O)C2C3c4ccccc4C(c4ccccc43)[C@@H]2C1=O` (stereo partly drawn), the Potency result is “inactive”.
Consider `O=C1CSC(=O)N1CCOCCN1C(=O)CSC1=O`, for which the Potency entry was “inactive”.
Regarding `COc1cc(N=Cc2c(O)[nH]c3ccccc23)cc(OC)c1OC`, the Potency was 13 µM (active).
Regarding `CCOC(=O)c1cc(=O)c2ccc(OCc3ccccc3)cc2o1`, the Potency result was “inactive”.
Turning to `Cc1cc(C)nc(NS(=O)(=O)c2ccc(N3C(=O)C4CCCCC4C3=O)cc2)n1` (stereo not drawn), the Potency result is “inactive”.
Regarding `CCOC(=O)Cc1csc(NC(=O)C(C)(C)C)n1`, the Potency entry was “inactive”.
The same measure for `NNC(=O)C1CCCn2c1nc1sc3c(c1c2=O)CCCC3` (stereo not drawn): “inactive”; for `O=C1COc2ccc(C(=O)CSc3ccc(Br)cc3)cc2N1`: 16.4 µM (active).
As to `O=S1(=O)CC/C(=N\Nc2ccc(F)cc2)c2ccsc21`, the Potency result is “inactive”.
As for `CCCC(CCC(=O)OC)(C(=O)OCC)c1csc(N)n1` (stereo not drawn), the Potency result is “inactive”.
Regarding `O=C(CNC(=O)COc1ccccc1)NCCc1ccccn1`, the Potency result is “inactive”.
As for `CCOc1ccc(N=C2NC(=O)S/C2=C\c2ccc(O)cc2)cc1`, the Potency entry is “inactive”.
Regarding `Nn1cnnc1N/N=C/c1cc([N+](=O)[O-])c(Cl)cc1Cl`, the Potency result was “inactive”.
As for `NCCC[C@H](N)CC(=O)N[C@H]1CNC(=O)[C@H]([C@H]2C[C@H](O)NC(N)=N2)NC(=O)/C(=C/NC(N)=O)NC(=O)[C@H](CO)NC(=O)[C@H](CO)NC1=O` (β3hOrn-[Dap]SS[ΔAla(Z-3-ureido)][X11]; lactam 1-C), the Potency entry is “inactive”.
`CO[C@@H]1[C@@H](OC(N)=O)[C@@H](O)C(Oc2ccc3c(O)c(NC(=O)c4ccc(O)c(CC=C(C)C)c4)c(=O)oc3c2C)OC1(C)C` (stereo partly drawn): the Potency entry was “inactive”.
As to `CCc1ccc(N(CC(=O)NCc2cccnc2)S(=O)(=O)c2ccccc2)cc1`, the Potency result is “inactive”.
As for `O=S(=O)(O)c1nc2ccccc2n1Cc1ccc(Cl)cc1`, the Potency entry was “inactive”.
`CCc1nc(Nc2ccc3nccnc3c2)c2oc3ccccc3c2n1`: the Potency is 2.31 µM (active).
In the case of `COc1cc2c(cc1OC)C(c1ccccc1Br)NC(=O)C2` (stereo not drawn), the Potency result is “inactive”.
On to `COCCn1c(=O)c(-c2cccs2)nc2cncnc21`, for which the Potency entry is “inactive”.
The same measure for `CN(C(=O)CN1C(=O)NC(C)(CCc2ccccc2)C1=O)c1ccccc1` (stereo not drawn): “inactive”; for `COc1ccc(-c2[nH][nH]c(=O)c2NC(=O)c2ccc([N+](=O)[O-])cc2)cc1`: “inactive”; for `O=C(Cc1ccccc1)NCc1ccc(F)cc1`: “inactive”.
On to `Cc1ccc(S(=O)(=O)NC2CCCCCC2)cc1`, for which the Potency result was “inactive”.
The same measure for `CCOC(=O)CC(=O)CSc1nc(-c2ccccc2)cc(-c2ccc(Cl)cc2)c1C#N`: “inactive”; for `CCOc1ccc(N2CC(c3nc4ccccc4n3CCOc3ccc(OC)cc3)CC2=O)cc1` (stereo not drawn): 23.1 µM (active); for `CC(=O)Nc1ccc(NC(=O)c2sc3nc4c(c(-c5ccc(C)cc5)c3c2N)CCC4)cc1`: “inactive”.
Consider `Cc1ccsc1-c1nc(CSCC(=O)NCCN2CCCC2)c(C)o1`, for which the Potency entry is “inactive”.
Regarding `O=C(CCN1CCCCC1)Nc1ccc(F)c(F)c1`, the Potency entry is “inactive”.
The same measure for `O=C1CN(C(=O)CN2C(=O)NC3(CCCCC3)C2=O)c2ccccc2N1`: “inactive”; for `O=C(CSc1nnc(-c2cnccn2)n1Cc1ccco1)c1ccc(Cl)c(Cl)c1`: “inactive”.
The same measure for `COc1cc2c(cc1OC)C(C(=O)Nc1cc(C)c(OC)c(C)c1)CC(=O)N2` (stereo not drawn): “inactive”; for `Cc1cc(=O)oc(C)c1C(=O)Nc1cnc2ccccc2c1`: “inactive”.
In the case of `CCCOc1ccc(C(=O)C(CCC(CNCC)C(=O)c2ccc(OCCC)cc2)CNCC)cc1` (stereo not drawn), the Potency is 0.92 µM (active).
As for `CC(=O)c1cccc(NC(=S)N2CCCC2)c1`, the Potency result was “inactive”.
`COC(=O)c1cn(-c2ccccc2)nc1-c1cccnc1`: the Potency result is “inactive”.
Turning to `CCC1=[N+]([O-])C(C)(/C(C)=N\O)N(O)C1(C)C` (stereo not drawn), the Potency entry is “inactive”.
Consider `Cc1ccc2[nH]c(=O)c(CN(CC3COCCO3)C(=O)Nc3ccccc3C)cc2c1` (stereo not drawn), for which the Potency result is “inactive”.
With `CC(C)Cc1nnc(N)s1`, the Potency result is “inactive”.
With `O=C(COC(=O)COc1ccccc1F)Nc1cccc(S(=O)(=O)N2CCCCC2)c1`, the Potency entry is “inactive”.
Regarding `CC1Cc2ccccc2N1C(=O)CSc1nnc(C2CC2)n1C` (stereo not drawn), the Potency entry was “inactive”.
For the compound `COc1cc(NS(=O)(=O)c2ccc(N=Cc3c(C)[nH]n(-c4ccccc4)c3=O)cc2)nc(OC)n1`, the Potency entry is “inactive”.
The same measure for `Cc1cc(/C=C2/SC(=O)N(CC(=O)N3CCCC3)C2=O)ccc1N1CCOCC1`: 23.1 µM (active); for `Cc1nnsc1C(=O)Nc1cccc(Cl)c1C`: “inactive”; for `CCOC(=O)CNc1nc2ccccc2n2c(C)nnc12`: “inactive”.
On to `Cc1ccc(C(=O)Nc2ncccc2C)cc1S(=O)(=O)N1CCOCC1`, for which the Potency result was “inactive”.
For the compound `COc1ccccc1N1CCN(CCN2C(=O)c3ccccc3C(C)(C)C2=O)CC1`, the Potency is 26.6 µM (active) and 23.1 µM (active).
In the case of `Cc1cccc(C(=O)OC(C)CN2CCCC2)c1` (stereo not drawn), the Potency entry is “inactive”.
With `O=C(Nc1cc(=O)[nH]c2ncnn12)c1ccccc1Cl`, the Potency result is “inactive”.
Regarding `COc1ccc(NS(=O)(=O)c2cccc(C(=O)NCCc3ccc(S(N)(=O)=O)cc3)c2)cc1`, the Potency result is “inactive”.
The same measure for `COc1cccc(OCc2nnc3n2N=C(c2ccccc2)C(CC(=O)O)S3)c1` (stereo not drawn): “inactive”; for `CN(C)/C=C/C(=O)c1cnc2sccn2c1=O`: “inactive”.
On to `COc1cccc(C2Nc3cccc4cccc(c34)N2)c1`, for which the Potency entry is “inactive”.
The same measure for `O=C(Nc1ccccc1)c1nnsc1S(=O)(=O)c1ccc(Cl)cc1`: 2.59 µM (active); for `O=C(NCCCc1ccccc1)C1CCC(CNc2c(N3CCCCC3)c(=O)c2=O)CC1` (stereo not drawn): “inactive”.
On to `OCCC1CN(Cc2cccn2-c2nccs2)CCN1CCc1ccccc1` (stereo not drawn), for which the Potency entry was “inactive”.
Turning to `Nc1cccnc1Sc1ccccc1`, the Potency result was “inactive”.
For the compound `COc1ccc(CCNC(=O)C(=O)NCC2CCNCC2)cc1OC`, the Potency entry was “inactive”.
Regarding `CNS(=O)(=O)c1cnccc1N1CCN(c2cccc(C)c2)CC1`, the Potency result is “inactive”.
In the case of `CC1(C(=O)NCc2ccc(F)c(F)c2)Cc2c(-c3ccc4c(c3)OCO4)ccnc2O1` (stereo not drawn), the Potency was 2.91 µM (active).
The same measure for `CC(NC(=O)CN(C)S(=O)(=O)c1ccc(F)cc1)C1CC2CCC1C2` (stereo not drawn): “inactive”.
The same measure for `Cc1cccc(CC(=O)Nc2c3c(nn2-c2cccc(Cl)c2)CS(=O)C3)c1` (stereo not drawn): “inactive”.
As to `CN(C)c1nnnn1-c1ccc(Cl)cc1`, the Potency entry was “inactive”.
`CC(C)(C)NC(=O)NC(=O)COC(=O)CCC1CCCCC1`: the Potency entry is “inactive”.
Regarding `Cc1cc(NCc2cccnc2)no1`, the Potency entry is “inactive”.
The same measure for `O=C(/C=C/c1ccccc1[N+](=O)[O-])OC1CCCCC1=O` (stereo not drawn): “inactive”; for `C=CC(=O)c1ccc2ccccc2c1`: 2.31 µM (active).
For the compound `Cc1c(C)c2ccc(OCC(=O)N3CCN(c4cccc(Cl)c4)CC3)cc2oc1=O`, the Potency is 10.3 µM (active).
`O=C(Nc1cccc(F)c1)c1coc(=O)c(Br)c1`: the Potency is 2.31 µM (active).
With `COc1ccc(C(=O)NNc2cc(C)nc(NNC(=O)c3ccc(OC)cc3)n2)cc1`, the Potency entry was “inactive”.
Consider `NC1=CC(=O)C(=O)c2cccnc21`, for which the Potency was 3.66 µM (active).
As for `CC1(C)Oc2ccc3ccc(=O)oc3c2/C(=C/NCCO)C1=O`, the Potency result is “inactive”.
Consider `Cc1cc(SCC(=O)NCCN2C(=O)CSC2=O)nc2ccccc12`, for which the Potency entry is “inactive”.
As to `Cn1cccc1C(=O)N1CCC[C@@]2(CCN(Cc3nccs3)C2)C1`, the Potency result is “inactive”.
The same measure for `CSc1nc(-c2ccccc2)nc(C(Cl)Cl)n1`: 2.31 µM (active).
As for `CC(=O)c1ccc(OC(=O)N2CCOCC2)cc1`, the Potency entry was “inactive”.
Take `COc1ccc(CN2CC(C(=O)NCCc3ccc(Cl)cc3)CC2=O)cc1` (stereo not drawn): the Potency entry was “inactive”.
Take `CC(=O)Nc1cncc(-c2ccccc2CO)n1`: the Potency result is “inactive”.
In the case of `COc1ccc(CCNC(=O)c2ccc(CS(=O)(=O)c3ccc(Br)cc3)o2)cc1OC`, the Potency is 14.6 µM (active).
For the compound `CC(C)NC(=S)Nc1cccc2cnccc12`, the Potency result is “inactive”.
Take `COCCCn1c(=O)/c(=C/c2ccccc2OC(C)C)s/c1=C(\C#N)C(=O)Nc1ccc(C(=O)O)cc1`: the Potency was 20.6 µM (active).
The same measure for `Cc1c(C#N)c2ncn(CC#N)c(=O)c2n1-c1ccccc1`: “inactive”; for `CN1CCN(C(=O)CCc2nc(-c3ccc(Cl)cc3)no2)CC1`: “inactive”; for `COc1ccc(-c2cc(C(F)(F)F)nc(NCc3cccnc3)n2)cc1`: “inactive”.
The same measure for `O=C(O)C1C2C=CC(O2)C1C(=O)NCCc1cccc(Cl)c1` (stereo not drawn): “inactive”; for `C[C@H](NC(=O)NCCc1ccccc1)C(=O)O`: “inactive”; for `COC(=O)Nc1nc2ccc(Sc3ccccc3)cc2[nH]1`: 517 nM (active) and 286 nM (active).
As for `COc1cccc(/C=N\NC(=O)C2=NNC(=O)C2C)c1O` (stereo not drawn), the Potency was 23.1 µM (active).
The same measure for `CC(NC(=O)c1ccccc1SCC(=O)N1CCCC1)c1ccccc1` (stereo not drawn): “inactive”.
For the compound `Nc1nnnn1/N=C/c1cccs1`, the Potency entry is “inactive”.

The record behind these values is PubChem BioAssay AID686978 (National Center for Advancing Translational Sciences (NCATS), 2013).
